# KCNQ2 inh = rat KCNQ2 potassium channel inhibitors, primary screen, cell-based, CHO-K1, FluxOR thallium flux, B-score; Potassium voltage-gated channel subfamily KQT member 2 (Rattus norvegicus), O88943; 20 min; hits give low values; B-score at 10 µM; 310,000 tested, 1.1% active; AID 2156, 2009;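 active = fluorescence ratio B-score at most minus 3 library SDs, with starting brightness B-score within 2 library SDs, cut at about -5.5 in these data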
# KCNQ2 pot = potentiators of rat KCNQ2 potassium channel. Potassium voltage-gated channel subfamily KQT member 2 (Rattus norvegicus), O88943. CHO-K1 KCNQ2, FluxOR thallium flux fluorescence; hits give high values. B-score at 10 µM. 310,000 tested, 0.54% active. AID 2239, 2010;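 active = fluorescence ratio B-score at least 3 SD of library B-scores, with initial fluorescence B-score within 3 of them, cut at about 5.3 in these data; same plate scores as AID 2156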;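 also: B-score of peak minus minimum over baseline fluorescence ratio after K+ and Tl+ stimulus; positive B-score means potentiation of KCNQ2 with more thallium influx and brighter signal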
# Kir21 confirm = mouse Kir2.1 channel blockers, retest, confirmation, cell-based, FluxOR thallium flux, duplicate; shares compounds with KCNQ2 pot; Kir2.1-expressing cells, FluxOR thallium flux fluorescence; hits give low values; Tl flux remaining, % of negative control (hits give low values), % at 10 µM; 2,300 tested, 41% active; AID 2032, 2009;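 active = Primary-screen hit whose thallium flux fell at least 3 control SD below untreated wells in both duplicates, with normal baseline fluorescence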;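 also: 0% = blank wells without stimulus and 100% = stimulated no-compound controls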
# Target sequence (P35561 whole entry, looked up): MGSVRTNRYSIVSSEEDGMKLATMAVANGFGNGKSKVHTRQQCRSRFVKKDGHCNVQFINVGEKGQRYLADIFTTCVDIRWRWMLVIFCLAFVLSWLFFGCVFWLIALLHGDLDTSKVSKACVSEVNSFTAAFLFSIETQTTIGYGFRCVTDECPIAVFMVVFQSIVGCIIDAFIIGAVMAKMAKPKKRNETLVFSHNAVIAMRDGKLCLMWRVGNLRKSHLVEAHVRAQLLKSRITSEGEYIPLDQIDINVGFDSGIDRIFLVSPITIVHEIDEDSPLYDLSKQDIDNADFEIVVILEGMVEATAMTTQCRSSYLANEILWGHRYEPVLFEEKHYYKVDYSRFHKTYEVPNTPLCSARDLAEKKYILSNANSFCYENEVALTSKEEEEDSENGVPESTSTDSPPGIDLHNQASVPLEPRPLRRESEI
# HEK293 Tl flux = alters thallium flux in parental HEK293 cells, Kir2.1 counter-screen | shares compounds with KCNQ2 pot | FluxOR thallium flux fluorescence; 0% = unstimulated blank wells | FluxOR signal as % of negative control (100 = no effect), % at 10 µM | 2,300 tested, 19% active;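 active = dye signal at least 3 control SD above or below untreated wells in both duplicates, raw fluorescence within 3, either direction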;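 also: percent is based on the flux ratio of peak minus minimum fluorescence over baseline F0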
# CHO-K1 Tl ctr = nonspecific thallium flux increase in parental CHO-K1, confirmation, counter-screen for KCNQ2 potentiator project, cell-based, FluxOR thallium flux, duplicate; shares compounds with KCNQ2 pot; parental CHO-K1 cells, FluxOR thallium flux fluorescence; zero = vehicle mean+3SD, 100% = vehicle-minus-blank window; activity increase over 3SD of controls, % at 10 µM; 1,200 tested, 43% active; AID 2282, 2010;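 active = signal rise of at least 3 SD above the untreated control mean, in both duplicate wells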;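 also: counter screen of KCNQ2 potentiator hits so any rise reflects channel-independent effects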
# KCNQ1 sel pot = human KCNQ1 channel potentiation off-target, confirmation, selectivity assay for KCNQ2 potentiator project, cell-based, CHO, FluxOR thallium flux; 1,200 tested, 28% active; CHO KCNQ1 stable, FluxOR thallium flux fluorescence; beyond 3SD, as % of vehicle-control signal; activation over 3SD threshold, % at 10 µM; shares compounds with KCNQ2 pot;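 active = fluorescence ratio rise of at least 3 SD of vehicle wells above their mean, in both replicate wells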;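 also: 0% = vehicle mean plus 3 SD and 100% = vehicle minus unstimulated blank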
# KCNQ2 pot confirm = rat KCNQ2 channel potentiators, confirmation, cell-based, CHO, FluxOR thallium flux, duplicate; shares compounds with KCNQ2 pot; CHO-KCNQ2 cells, FluxOR thallium flux fluorescence; potentiation, less the hit threshold, % at 10 µM; 1,200 tested, 68% active;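 active = fluorescence ratio rising 3 SD or more over the vehicle control mean in both replicates, plus primary screen hit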;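 also: peak minus minimum thallium fluorescence divided by baseline after K/Tl stimulus; 0% = vehicle mean plus 3 SD and 100% = vehicle minus unstimulated blank difference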
# Kir21 spec = mouse Kir2.1 channel activation off-target, confirmation, selectivity assay for KCNQ2 potentiator project, cell-based, HEK293, FluxOR thallium flux; shares compounds with KCNQ2 pot; HEK293 Kir2.1, FluxOR thallium flux fluorescence; activity over 3SD threshold, % at 10 µM; 1,200 tested, 2% active; AID 2345, 2010;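 active = fluorescence ratio rise of at least 3 SD above the vehicle-control mean, seen in both replicates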;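 also: 0% = vehicle mean plus 3 SD and 100% = vehicle minus no-stimulus blank window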
# KCNQ2 W236L MoA = potentiators of retigabine-insensitive KCNQ2 W236L, mechanism study for KCNQ2 potentiator project, cell-based, rat KCNQ2 W236L, CHO, automated patch clamp | shares compounds with KCNQ2 pot | automated patch clamp current | current increase over 3SD of negative controls (%), hits give high values, % at 25 µM | 940 tested, 10% active | AID 2558, 2010;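 active = current increase at least 3 SD of the untreated controls above them in both duplicate recordings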
# * marks the source's active call; other numbers are inactive results; i = inactive; nt = no result given. A selection: hits, their analogues and other compounds. The true share with any hit is near 1.6%.
SMILES,KCNQ2 inh,KCNQ2 pot,Kir21 confirm,HEK293 Tl flux,CHO-K1 Tl ctr,KCNQ1 sel pot,KCNQ2 pot confirm,Kir21 spec,others
CCc1nc(C)cn1S(=O)(=O)c1cc(C)c(OC)cc1C,i,1.6,nt,nt,nt,nt,nt,nt,
O=C(COCCOCC(=O)N(c1ccccn1)C1CCCCC1)N(c1ccccn1)C1CCCCC1,i,0.07,nt,nt,nt,nt,nt,nt,
O=C(Oc1c(Cl)cc(Cl)c2cccnc12)c1cccs1,i,11*,i,i,-5,-38,-34,-41,
O=C(N/N=C/c1sc(N2CCOCC2)nc1-c1ccccc1)c1ccccc1F,i,nt,nt,nt,nt,nt,nt,nt,
N#CCCN(Cc1ccccc1)C(=O)c1nccnc1C(=O)O,i,0.98,nt,nt,nt,nt,nt,nt,
COc1ccccc1CNC(=O)COC(=O)C1CCN(S(=O)(=O)c2ccc(C)c(C)c2)CC1,i,nt,nt,nt,nt,nt,nt,nt,
COCC(C)NC(C(=O)Nc1cccc(C(C)=O)c1)c1ccccc1 (stereo not drawn),i,0.75,nt,nt,nt,nt,nt,nt,
O=C(Cn1cc(Cl)c([N+](=O)[O-])n1)NCCC1=CCCCC1,i,0.14,nt,nt,nt,nt,nt,nt,
CC(C)CC(=O)Nc1ccc(C(=O)COC(=O)C2CCC2)cc1,i,nt,nt,nt,nt,nt,nt,nt,
CCC(NC(=O)NC1CCCCC1)c1ccccc1 (stereo not drawn),i,19*,i,i,-18,-13,70*,-35,KCNQ2 W236L MoA=i
O=S(=O)(Nc1ccc(Cc2ccncc2)cc1)c1cccs1,i,0.96,nt,nt,nt,nt,nt,nt,
Cc1ccccc1OCC(O)CN1CCN(CCN2C(=O)c3cccc4cccc(c34)C2=O)CC1 (stereo not drawn),i,nt,nt,nt,nt,nt,nt,nt,
CCc1ccc(C(C)NC(=O)C2CCCC2)cc1 (stereo not drawn),i,12*,i,i,9.3*,-12,18*,-16,KCNQ2 W236L MoA=i
CCN1CCN(S(=O)(=O)c2ccc(-c3cc(C)no3)s2)CC1,i,0.1,nt,nt,nt,nt,nt,nt,
CN[C@@H]1CC[C@H](c2ccc(Cl)c(Cl)c2)c2ccccc21,i,nt,47%*,i,nt,nt,nt,nt,
COc1cccc(CNC(=O)CSCc2cnn(-c3ccccc3)c2-n2cccc2)c1,i,nt,i,i,nt,nt,nt,nt,
Cc1ccc(Cl)c(OCCCCN(C)Cc2ccccc2)c1,i,nt,20%*,i,nt,nt,nt,nt,
CC(C)NS(=O)(=O)c1ccc(Oc2ncc(C(F)(F)F)cc2Cl)cc1,i,nt,nt,nt,nt,nt,nt,nt,
COc1ccc(C(OCC(O)CNCCc2ccccc2)c2ccc(OC)cc2)cc1 (stereo not drawn),i,nt,44%*,i,nt,nt,nt,nt,
C=C[C@@]1(C)CC(=O)[C@]2(O)[C@@]3(C)[C@@H](O)CCC(C)(C)[C@@H]3[C@H](O)[C@H](OC(C)=O)[C@@]2(C)O1,i,8.9*,i,i,-13,-26,7.1*,-37,KCNQ2 W236L MoA=2.3%*
COC(=O)c1cc(-c2ccc(C)o2)nc2ccccc12,i,nt,nt,nt,nt,nt,nt,nt,
CCC(=O)N(CCC(Cc1ccccc1)c1ccco1)Cc1ccco1 (stereo not drawn),i,nt,54%*,i,nt,nt,nt,nt,
COc1ccc(Nc2ccnc3ccccc23)cc1,i,2,14%*,i,nt,nt,nt,nt,
C=CCNC(=O)c1c(Cl)cnn1-c1ccc(C)cc1,i,0.59,nt,nt,nt,nt,nt,nt,
CCOc1ccc(CNC(=O)CCC(=O)N2Cc3ccccc3Oc3ncccc32)cc1,i,1.8,nt,nt,nt,nt,nt,nt,
SMILES,KCNQ2 inh,KCNQ2 pot,Kir21 confirm,HEK293 Tl flux,CHO-K1 Tl ctr,KCNQ1 sel pot,KCNQ2 pot confirm,Kir21 spec,others
OCCN1CCN(Cc2cc(Cl)c3cccnc3c2O)CC1,i,1,nt,nt,nt,nt,nt,nt,
COc1cccc(CNCCc2c[nH]c3ccccc23)c1OCc1ccc(F)cc1,-8*,-8,i,i,nt,nt,nt,nt,
O=C1CSC(c2ccccn2)N1c1ccc(C(F)(F)F)cc1 (stereo not drawn),i,nt,nt,nt,nt,nt,nt,nt,
O=C(CSc1nnc(NC(=O)c2c(F)cccc2F)s1)NCc1ccc(F)cc1,i,2.2,nt,nt,nt,nt,nt,nt,
CC(NC(=O)/C(C#N)=C/c1ccc([N+](=O)[O-])o1)c1ccccc1 (stereo not drawn),i,nt,i,64%*,nt,nt,nt,nt,
COc1cccc(-c2c(C#N)c(N)nc3c2c(C)nn3-c2ccccc2)c1O,i,0.1,nt,nt,nt,nt,nt,nt,
C=CCn1c(SCC(=O)N2CCOCC2)nc2sc3c(c2c1=O)CCCC3,i,2.5,nt,nt,nt,nt,nt,nt,
C=CCOc1ccc(/C=C2\SC(=S)N(NS(=O)(=O)c3ccc(C)cc3)C2=O)cc1,i,7.7*,i,158%*,17*,-21,17*,-36,KCNQ2 W236L MoA=i
COc1ccc2c(CCNC(=O)c3ccc([N+](=O)[O-])cc3)c[nH]c2c1,i,0.97,nt,nt,nt,nt,nt,nt,
Cc1ccn(C)c(=N)c1,i,0.99,nt,nt,nt,nt,nt,nt,
Cc1nc(C(=O)Nc2ccc(Cl)cc2Cl)nn1-c1cc(OC(C)C)c(Cl)cc1Cl,i,nt,nt,nt,nt,nt,nt,nt,
COc1cccc(NC(=O)C(c2ccccc2)N2CCCCC2)c1 (stereo not drawn),i,nt,nt,nt,nt,nt,nt,nt,
COc1ccc(C(=O)N/C(=C\c2ccccc2)C(=O)Nc2ccccc2C(=O)O)cc1,i,nt,nt,nt,nt,nt,nt,nt,
CCOC(=O)C1=C(CN2CCN(C(=O)c3ccco3)CC2)NC(=O)NC1c1ccc(C)cc1 (stereo not drawn),i,nt,nt,nt,nt,nt,nt,nt,
Cc1ccc(C(C)C)c(OCCOCCN2CCNCC2)c1,i,nt,nt,nt,nt,nt,nt,nt,
CC[n+]1c(/C=C/c2ccc(N(C)C)cc2)ccc2ccccc21,-9.3*,-9.3,i,i,nt,nt,nt,nt,
O=C(COC(=O)c1ccc([N+](=O)[O-])cc1Cl)Nc1cccnc1Cl,i,nt,nt,nt,nt,nt,nt,nt,
COc1ccc(C(=O)N/N=C2\CCc3ccccc32)cc1OC,i,0.19,nt,nt,nt,nt,nt,nt,
Nc1ccc2c(c1)OC1(CCCC1)O2,i,nt,nt,nt,nt,nt,nt,nt,

# Bioassay records deposited in PubChem BioAssay by Johns Hopkins Ion Channel Center.
